# Where “and” joins values, the source holds several entries; their conditions need not be identical. Identical values can stand only once. Records with an inconclusive call do not appear. Entries that show only a call come without a potency. Calls of active or inactive are those of the source. Unless noted, the call rests on the fitted dose curve.
# Key:
# [1] = molecular target: Muscarinic acetylcholine receptor M1 (Rattus norvegicus) (UniProt P08482); assay: qHTS Assay for Antagonists of Acetylcholine Muscarinic M1 Receptor: Kinetic Measurement of Intracellular Calcium Response (AID 943; active means well fitted curve in the direction sought with a large enough effect; an effect the other way counts as inactive or inconclusive; further: nearly all actives have a fitted effect of over 75% in size; further: potency means the concentration at half of the fitted maximal effect)
# Sequence of Muscarinic acetylcholine receptor M1 (Rattus norvegicus) (P08482 whole entry, looked up): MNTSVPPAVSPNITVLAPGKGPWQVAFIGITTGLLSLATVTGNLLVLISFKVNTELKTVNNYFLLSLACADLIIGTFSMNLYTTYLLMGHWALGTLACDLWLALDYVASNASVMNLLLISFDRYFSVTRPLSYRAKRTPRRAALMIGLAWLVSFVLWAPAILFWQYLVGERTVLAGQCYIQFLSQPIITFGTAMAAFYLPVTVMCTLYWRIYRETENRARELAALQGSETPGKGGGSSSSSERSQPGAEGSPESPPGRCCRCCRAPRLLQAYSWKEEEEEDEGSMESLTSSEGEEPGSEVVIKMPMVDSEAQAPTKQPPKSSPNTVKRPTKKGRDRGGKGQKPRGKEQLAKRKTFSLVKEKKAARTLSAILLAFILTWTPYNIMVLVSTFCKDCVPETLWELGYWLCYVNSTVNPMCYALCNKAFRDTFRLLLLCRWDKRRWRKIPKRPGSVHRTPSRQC
# Method in brief: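 Antagonism is measured as inhibition of the carbachol-evoked calcium rise in CHO cells transfected with rat M1. Cells are dye-loaded, exposed to compound for 10 min, then stimulated with 100 nM carbachol (EC80).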
# [2] = molecular target: Cytochrome P450 2D6 (Homo sapiens) (UniProt P10635); assay: qHTS Assay for Inhibitors and Substrates of Cytochrome P450 2D6 (AID 891; active means well fitted curve in the direction sought with a large enough effect; an effect the other way counts as inactive or inconclusive; further: potency means the concentration at half of the fitted maximal effect; nearly all actives have a fitted effect of over 60% in size)
# Sequence of Cytochrome P450 2D6 (Homo sapiens) (P10635 whole entry, looked up): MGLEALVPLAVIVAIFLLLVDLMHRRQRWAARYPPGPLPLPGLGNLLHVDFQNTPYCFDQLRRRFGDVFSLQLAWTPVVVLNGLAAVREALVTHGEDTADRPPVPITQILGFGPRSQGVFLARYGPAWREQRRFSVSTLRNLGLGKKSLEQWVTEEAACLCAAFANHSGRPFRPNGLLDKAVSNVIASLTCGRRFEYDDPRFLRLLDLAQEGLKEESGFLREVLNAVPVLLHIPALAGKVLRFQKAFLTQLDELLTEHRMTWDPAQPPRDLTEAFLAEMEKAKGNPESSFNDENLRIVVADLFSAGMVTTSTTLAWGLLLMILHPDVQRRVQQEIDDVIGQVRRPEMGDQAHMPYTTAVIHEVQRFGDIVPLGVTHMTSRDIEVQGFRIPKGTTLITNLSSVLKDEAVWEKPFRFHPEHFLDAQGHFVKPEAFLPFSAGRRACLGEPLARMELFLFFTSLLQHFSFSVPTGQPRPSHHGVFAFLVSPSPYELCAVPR
# Method in brief: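 Luminescent read-out of luciferin formed by 5 nM human CYP2D6 demethylating 30 uM Luciferin-ME EGE (Km level) over 60 min at room temperature after NADPH regeneration addition. Data normalized to full inhibition by 1.43 uM quinidine.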
# [3] = Cell Viability - LYMP2-002 (AID 977; active means well fitted curve in the direction sought with a large enough effect; an effect the other way counts as inactive or inconclusive;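 further: compound exposure lasted 24 h at 37 °C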)
# Method in brief: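 In this qHTS viability screen, 2500 human lymphoblastoid cells per well receive compound for 24 hr at 37 C, and luciferase-based ATP luminescence gives the viability signal. Tetraoctylammonium bromide serves as positive control.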
# [4] = molecular target: Glucocorticoid receptor (Homo sapiens) (UniProt P04150); assay: qHTS assay for small molecule antagonists of glucocorticoid receptor signaling (AID 588533; active means well fitted inhibition curve with a large enough effect in the signal ratio, with a control signal flat, not every such curve was filed as active; the % refers to the signal ratio;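 further: cells stimulated with 2 nM dexamethasone as agonist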)
# Sequence of Glucocorticoid receptor (Homo sapiens) (P04150 whole entry, looked up): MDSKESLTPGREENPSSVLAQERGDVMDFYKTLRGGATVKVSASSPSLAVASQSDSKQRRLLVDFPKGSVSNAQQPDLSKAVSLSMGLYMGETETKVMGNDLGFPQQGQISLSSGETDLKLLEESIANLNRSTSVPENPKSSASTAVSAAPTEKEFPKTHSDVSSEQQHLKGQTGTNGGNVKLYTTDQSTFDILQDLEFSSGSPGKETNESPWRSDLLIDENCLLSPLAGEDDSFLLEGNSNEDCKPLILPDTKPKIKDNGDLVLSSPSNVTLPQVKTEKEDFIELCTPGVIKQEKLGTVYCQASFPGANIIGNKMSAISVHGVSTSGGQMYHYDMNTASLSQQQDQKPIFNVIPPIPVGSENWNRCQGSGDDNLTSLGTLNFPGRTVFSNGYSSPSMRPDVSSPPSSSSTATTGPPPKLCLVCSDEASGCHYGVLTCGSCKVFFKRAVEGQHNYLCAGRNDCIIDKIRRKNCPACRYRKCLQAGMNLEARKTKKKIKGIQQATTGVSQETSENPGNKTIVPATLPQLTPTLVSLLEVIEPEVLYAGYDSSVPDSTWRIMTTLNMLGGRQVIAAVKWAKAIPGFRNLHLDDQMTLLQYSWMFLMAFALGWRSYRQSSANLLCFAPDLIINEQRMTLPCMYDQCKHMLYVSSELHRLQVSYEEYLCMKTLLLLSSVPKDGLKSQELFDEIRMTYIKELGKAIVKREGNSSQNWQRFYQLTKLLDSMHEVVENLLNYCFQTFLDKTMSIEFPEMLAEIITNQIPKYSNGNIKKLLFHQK
# Method in brief: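 Antagonist-mode qHTS: compound titrations added to GRE-bla HeLa cells, then dexamethasone 2 nM final; 18 h, 37 C. CCF4 FRET fluorescence normalized to dexamethasone and DMSO; IC50 from Hill fit.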
# [5] = molecular target: Peroxisome proliferator-activated receptor delta (Homo sapiens) (UniProt Q03181); assay: qHTS assay for small molecule agonists of peroxisome proliferator-activated receptor delta signaling (AID 588534)
# Sequence of Peroxisome proliferator-activated receptor delta (Homo sapiens) (Q03181 whole entry, looked up): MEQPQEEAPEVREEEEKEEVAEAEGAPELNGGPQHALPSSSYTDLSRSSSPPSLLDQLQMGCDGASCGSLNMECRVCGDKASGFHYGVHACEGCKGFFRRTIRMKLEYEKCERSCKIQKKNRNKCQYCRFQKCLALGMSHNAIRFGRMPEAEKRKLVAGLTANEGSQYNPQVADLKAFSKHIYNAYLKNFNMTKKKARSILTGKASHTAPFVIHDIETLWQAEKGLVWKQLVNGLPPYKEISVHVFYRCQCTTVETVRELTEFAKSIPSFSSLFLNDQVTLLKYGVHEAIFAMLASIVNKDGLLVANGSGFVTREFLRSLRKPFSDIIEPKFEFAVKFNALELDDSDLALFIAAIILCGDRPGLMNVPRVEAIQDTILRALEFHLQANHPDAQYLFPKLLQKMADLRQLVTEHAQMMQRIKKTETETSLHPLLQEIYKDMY
# Method in brief: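 Agonist-mode qHTS; reporter cells, 5 hrs 37 C pre-incubation; compound titration, 18 hrs 37 C; CCF4 dye, 2 hrs RT; fluorescence read. EC50/efficacy via Hill fit.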
# [6] = qHTS assay for small molecule antagonists of peroxisome proliferator-activated receptor delta signaling (AID 588535; active means well fitted inhibition curve with a large enough effect in the signal ratio, with a control signal flat, not every such curve was filed as active; the % refers to the signal ratio;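 on max response: cells co-treated with a PPAR-delta agonist as stimulator during compound exposure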); conditions: HEK293T PPARd-UAS-bla, beta-lactamase FRET ratio, 18 h; 460 nm channel
# Method in brief: (§1)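 Inhibition of PPAR-delta response element-driven beta-lactamase expression is measured in HEK293T cells exposed to a compound titration series for 18 hrs at 37 C. Half-maximal inhibition comes from Hill equation fitting.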
# [7] = molecular target: Peroxisome proliferator-activated receptor delta (Homo sapiens) (UniProt Q03181); assay: as above
# Method in brief: as §1
# [8] = molecular target: Retinoic acid receptor RXR-alpha (Homo sapiens) (UniProt P19793); assay: qHTS assay for small molecule antagonists of retinoid X receptor alpha signaling (AID 588546; active means well fitted inhibition curve with a large enough effect in the signal ratio, with a control signal flat, not every such curve was filed as active; the % refers to the signal ratio;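 further: cells stimulated with 9-cis-retinoic acid as agonist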); conditions: HEK293T RXRa-UAS-bla, beta-lactamase ratio, antagonist mode
# Sequence of Retinoic acid receptor RXR-alpha (Homo sapiens) (P19793 whole entry, looked up): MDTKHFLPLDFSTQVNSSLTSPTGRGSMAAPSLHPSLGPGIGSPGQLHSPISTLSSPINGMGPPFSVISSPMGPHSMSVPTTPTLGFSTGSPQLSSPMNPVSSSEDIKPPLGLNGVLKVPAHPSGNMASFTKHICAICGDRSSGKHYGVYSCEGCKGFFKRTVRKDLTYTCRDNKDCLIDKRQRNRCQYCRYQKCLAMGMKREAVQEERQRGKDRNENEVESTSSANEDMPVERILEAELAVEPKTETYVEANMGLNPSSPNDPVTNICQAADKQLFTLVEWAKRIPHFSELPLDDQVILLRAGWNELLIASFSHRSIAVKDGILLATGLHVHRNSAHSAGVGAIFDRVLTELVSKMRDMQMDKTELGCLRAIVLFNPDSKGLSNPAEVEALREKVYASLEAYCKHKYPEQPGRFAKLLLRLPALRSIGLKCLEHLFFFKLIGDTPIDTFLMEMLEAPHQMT
# Method in brief: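 Beta-lactamase reporter inhibition, read as CCF4 fluorescence ratio (ex 405, em 460/530 nm) after 2 h at RT. HEK293T UAS-bla cells, 2500/well, were stimulated with 9-cis-RA at 500 or 100 nM final alongside test compound for 18 h at 37 C.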
# [9] = qHTS assay for small molecule agonists of the antioxidant response element (ARE) signaling pathway (AID 651741; active means well fitted activation curve with a large enough effect in the signal ratio; the % refers to the signal ratio; further: potency means the concentration at half of the fitted maximal effect)
# Method in brief: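 Reporter: beta-lactamase under ARE, stably in HepG2. Exposure: 16 h, 37 C, compounds delivered in DMSO by pin tool after 5 h cell preincubation. Readout: FRET substrate fluorescence after 2 h at RT.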
# [10] = qHTS assay for small molecule activators of the nuclear factor-kappa B (NF-kB) signaling pathway (AID 651749; active means well fitted activation curve with a large enough effect in the signal ratio; the % refers to the signal ratio); conditions: NF-kB-bla ME-180 cells, beta-lactamase FRET ratio, 16 h; stronger effect = higher value
# Method in brief: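 Human ME-180 cervical cells with an NF-kB-bla construct; compounds added via 23 nL pin transfer, DMSO as vehicle; incubation 16 hr. Reporter activity measured by FRET disruption.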
# [11] = Cell Viability - LYMP2-005 (AID 967; active means well fitted curve in the direction sought with a large enough effect; an effect the other way counts as inactive or inconclusive)
# Method in brief: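 qHTS viability screen in LYMP2-005 cells: 24 h at 37 C with compound, ATP luminescence via CellTiter-Glo, AC50 from Hill curves.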
# [12] = molecular target: Bile acid receptor (Homo sapiens) (UniProt Q96RI1); assay: qHTS assay for small molecule agonists of farnesoid X receptor signaling (AID 588527); conditions: HEK293T FXR-UAS-bla, beta-lactamase ratio, 16 h; stronger effect = higher value
# Sequence of Bile acid receptor (Homo sapiens) (Q96RI1 whole entry, looked up): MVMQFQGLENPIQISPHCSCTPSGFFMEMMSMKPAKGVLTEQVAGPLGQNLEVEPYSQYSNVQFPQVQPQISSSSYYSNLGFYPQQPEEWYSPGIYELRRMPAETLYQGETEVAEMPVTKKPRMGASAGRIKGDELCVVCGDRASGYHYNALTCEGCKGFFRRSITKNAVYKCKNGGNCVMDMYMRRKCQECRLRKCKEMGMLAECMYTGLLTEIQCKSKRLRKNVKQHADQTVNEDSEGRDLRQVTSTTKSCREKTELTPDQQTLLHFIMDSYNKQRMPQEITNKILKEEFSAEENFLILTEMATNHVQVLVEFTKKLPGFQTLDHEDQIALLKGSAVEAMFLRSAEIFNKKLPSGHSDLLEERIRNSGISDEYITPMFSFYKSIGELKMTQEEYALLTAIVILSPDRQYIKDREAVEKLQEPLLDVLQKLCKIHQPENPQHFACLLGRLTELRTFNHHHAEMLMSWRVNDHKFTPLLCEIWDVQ
# Method in brief: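 Quantitative HTS used FXR-UAS-bla HEK293T cells with 16 h compound incubation at 37 C. EC50 values came from concentration-response curves normalized to chenodeoxycholic acid.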
# [13] = molecular target: Vitamin D3 receptor (Homo sapiens) (UniProt P11473); assay: qHTS assay for small molecule agonists of vitamin D receptor signaling (AID 588543)
# Sequence of Vitamin D3 receptor (Homo sapiens) (P11473 whole entry, looked up): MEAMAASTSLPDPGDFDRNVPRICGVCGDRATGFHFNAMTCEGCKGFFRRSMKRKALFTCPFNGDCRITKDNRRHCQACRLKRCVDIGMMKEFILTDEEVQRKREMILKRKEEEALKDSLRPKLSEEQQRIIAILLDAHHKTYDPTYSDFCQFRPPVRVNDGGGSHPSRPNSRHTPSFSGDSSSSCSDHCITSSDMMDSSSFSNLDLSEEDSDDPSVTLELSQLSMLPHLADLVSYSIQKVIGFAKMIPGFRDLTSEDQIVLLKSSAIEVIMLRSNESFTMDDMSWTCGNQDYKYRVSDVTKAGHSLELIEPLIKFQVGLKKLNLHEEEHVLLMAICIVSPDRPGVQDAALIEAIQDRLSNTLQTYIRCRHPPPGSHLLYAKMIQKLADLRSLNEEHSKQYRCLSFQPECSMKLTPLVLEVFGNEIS
# Method in brief: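 qHTS in agonist mode: compound titrations stimulate a VDR-driven β-lactamase reporter in HEK293T cells over 16 h at 37 °C. Response normalized to 50 nM 1α,25-dihydroxyvitamin D3 = 100%, DMSO = 0%; Hill fitting gives EC50 and maximal response.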
# [14] = Cell Viability - NIH 3T3 (AID 541; active means well fitted curve in the direction sought with a large enough effect; an effect the other way counts as inactive or inconclusive;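 further: cells exposed to compound for 40 hours; nearly all actives have a fitted effect of over 25% in size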); conditions: NIH 3T3 cell viability, qHTS; activity change, negative = cytotoxicity: at 92.2 µM (top of the series)
# Method in brief: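 Cells seeded at 1000/well, rested 5 hr at 37 °C, then dosed and incubated 40 hr at 37 °C. CellTiter-Glo added, 20 min room temperature, luminescence read. AC50 by Hill fit.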
# [15] = molecular target: Estrogen receptor (Homo sapiens) (UniProt P03372); assay: qHTS assay for small molecule antagonists of estrogen receptor alpha signaling (AID 588513; active means well fitted curve in the direction sought with a large enough effect in the signal ratio, with a control signal flat, not every such curve was filed as active; the % refers to the signal ratio)
# Sequence of Estrogen receptor (Homo sapiens) (P03372 whole entry, looked up): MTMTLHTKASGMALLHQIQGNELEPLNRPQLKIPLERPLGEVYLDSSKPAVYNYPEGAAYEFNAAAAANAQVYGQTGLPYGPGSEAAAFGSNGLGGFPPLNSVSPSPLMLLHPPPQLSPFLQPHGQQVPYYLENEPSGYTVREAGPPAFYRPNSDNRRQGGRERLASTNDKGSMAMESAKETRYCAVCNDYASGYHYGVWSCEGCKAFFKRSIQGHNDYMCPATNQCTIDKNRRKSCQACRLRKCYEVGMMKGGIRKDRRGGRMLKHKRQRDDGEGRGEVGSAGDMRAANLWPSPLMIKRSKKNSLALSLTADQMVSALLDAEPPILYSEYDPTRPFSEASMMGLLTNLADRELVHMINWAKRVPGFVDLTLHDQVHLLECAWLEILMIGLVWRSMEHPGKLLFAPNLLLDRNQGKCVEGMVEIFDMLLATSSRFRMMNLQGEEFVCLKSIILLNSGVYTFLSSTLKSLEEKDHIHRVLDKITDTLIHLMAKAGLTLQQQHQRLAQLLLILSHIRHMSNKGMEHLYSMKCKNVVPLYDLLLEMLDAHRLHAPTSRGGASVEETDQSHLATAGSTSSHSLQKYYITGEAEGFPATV
# Method in brief: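 Cells were plated at 5000/well and incubated 4 h at 37 C. Compounds were added as 1:2 dilution series, duplicates. 17-beta-estradiol (0.5nM final) was added for 18 h before CCF4 detection.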
# [16] = molecular target: Estrogen receptor (Homo sapiens) (UniProt P03372); assay: qHTS assay for small molecule agonists of estrogen receptor alpha signaling (AID 588514); further: nearly all actives have a fitted effect of over 70% in size
# Method in brief: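 Efficacy is expressed against 20 nM 17-beta-estradiol (100%) and DMSO basal (0%); EC50 from Hill equation. Assay: beta-lactamase reporter in ER-alpha-UAS-bla HEK 293 cells, 18 h compound incubation, CCF4 detection.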
# [17] = molecular target: Cytochrome P450 3A4 (Homo sapiens) (UniProt P08684); assay: qHTS Assay for Activators of Cytochrome P450 3A4 (AID 885; active means well fitted curve in the direction sought with a large enough effect; an effect the other way counts as inactive or inconclusive; further: nearly all actives have a fitted effect of over 65% in size)
# Sequence of Cytochrome P450 3A4 (Homo sapiens) (P08684 whole entry, looked up): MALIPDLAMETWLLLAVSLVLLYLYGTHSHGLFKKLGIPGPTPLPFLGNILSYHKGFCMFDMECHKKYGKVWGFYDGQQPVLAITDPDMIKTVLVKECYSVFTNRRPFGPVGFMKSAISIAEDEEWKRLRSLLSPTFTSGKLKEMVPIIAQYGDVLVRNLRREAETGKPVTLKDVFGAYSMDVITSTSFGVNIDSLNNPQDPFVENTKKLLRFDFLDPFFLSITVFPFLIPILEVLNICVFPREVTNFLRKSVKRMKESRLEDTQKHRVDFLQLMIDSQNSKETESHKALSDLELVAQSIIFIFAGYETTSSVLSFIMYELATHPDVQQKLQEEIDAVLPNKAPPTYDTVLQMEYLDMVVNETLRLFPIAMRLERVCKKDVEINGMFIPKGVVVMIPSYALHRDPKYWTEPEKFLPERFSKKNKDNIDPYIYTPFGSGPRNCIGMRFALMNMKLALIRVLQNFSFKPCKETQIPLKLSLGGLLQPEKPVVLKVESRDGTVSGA
# Method in brief: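 Using 20nM recombinant human CYP3A4 in potassium phosphate (200mM), substrate Luciferin-PPXE at 25uM, luminescent luciferin detection followed a 60-min RT NADPH reaction; data scaled to 57 uM ketoconazole.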
# [18] = molecular target: Glucocorticoid receptor (Homo sapiens) (UniProt P04150); assay: qHTS assay for small molecule agonists of glucocorticoid receptor signaling (AID 588532; active means well fitted curve in the direction sought with a large enough effect in the signal ratio, with a control signal flat; the % refers to the signal ratio); conditions: HeLa MMTV-bla, beta-lactamase ratio, agonist, 18 h; stronger effect = higher value; percent of dexamethasone control, DMSO zero
# Method in brief: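 Stimulation of a glucocorticoid response element-driven beta-lactamase gene was measured in HeLa cells. Responses were scaled between DMSO basal and 0.1 uM dexamethasone, then fitted for half-maximal stimulation.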
smiles,measurement,setting,value
CCCN1CC[C@@H]2c3cc(O)ccc3CC[C@H]21,Potency,[1],14.1 µM (active)
CN1C[C@@H](CS(=O)(=O)N(C)C)C[C@H]2c3cccc4c3c(cn4C)C[C@@H]21,Potency,[2],3.98 µM (active)
CC(=O)OCC1=C(C(=O)[O-])N2C(=O)[C@@H](NC(=O)CCC[C@@H](N)C(=O)[O-])[C@@H]2SC1.[Zn+2],Potency,[1],inactive
CCN(CC)c1ncnc2c1ncn2[C@@H]1O[C@@H](COP(=O)(O)OP(=O)(O)C(Br)(Br)P(=O)(O)O)[C@H](O)[C@@H]1O,Potency,[1],inactive
BrCCc1ccccc1,Potency,[3],inactive
same,outcome,[4],inactive
same,outcome,[5],inactive
same,max response,[6],-20.6%
same,outcome,[7],inactive
same,max response,[8],9.1% (inactive)
same,Potency,[9],inactive
same,activation,[10],-1.06% (inactive)
CCC#N,Potency,[11],inactive
same,Potency,[3],inactive
same,activation,[12],-0.411% (inactive)
same,outcome,[4],inactive
same,outcome,[5],inactive
same,max response,[6],-1.4%
same,outcome,[7],inactive
same,outcome,[13],inactive
same,Potency,[9],inactive
same,activation,[10],-1.07% (inactive)
Cc1ccc(N)cc1N,Potency,[14],inactive
same,Potency,[11],inactive
same,Potency,[15],inactive
same,Potency,[16],inactive
same,activation,[12],0.164% (inactive) and -1.15% (inactive)
same,outcome,[4],inactive
same,outcome,[5],inactive
same,max response,[6],0.381% and -13.2%
same,outcome,[7],inactive
same,activation,[10],-0.705% (inactive) and -3.37% (inactive)
Cc1cc(-c2cc(C)c(N)c(C)c2)cc(C)c1N,Potency,[14],inactive
same,Potency,[17],inactive
same,Potency,[11],inactive
same,Potency,[3],inactive
same,Potency,[15],inactive
same,Potency,[16],inactive
same,activation,[18],-0.885% (inactive)
same,outcome,[5],inactive
same,max response,[6],7.84%
same,outcome,[7],inactive
same,outcome,[13],inactive
same,max response,[8],-4.04% (inactive)
same,activation,[10],0.737% (inactive)
O=C(O)C(Cl)Br (stereo not given),Potency,[14],inactive
same,Potency,[3],inactive
same,activation,[12],-0.167% (inactive)
same,activation,[18],5.56% (inactive)
same,outcome,[5],inactive
same,max response,[6],33.1%
same,outcome,[7],inactive
same,outcome,[13],inactive
same,Potency,[9],33.5 µM (active)
same,activation,[10],0.434% (inactive)
